Potency and affinity values are given separately. The source made the active and inactive calls. A call without a number means that no potency is given here. How the calls were made is not given here.

Sequence of Kelch-like ECH-associated protein 1 (Homo sapiens) + Nuclear factor erythroid 2-related factor 2 (Homo sapiens) (Q14145 whole entry, looked up, the tested form may be a part): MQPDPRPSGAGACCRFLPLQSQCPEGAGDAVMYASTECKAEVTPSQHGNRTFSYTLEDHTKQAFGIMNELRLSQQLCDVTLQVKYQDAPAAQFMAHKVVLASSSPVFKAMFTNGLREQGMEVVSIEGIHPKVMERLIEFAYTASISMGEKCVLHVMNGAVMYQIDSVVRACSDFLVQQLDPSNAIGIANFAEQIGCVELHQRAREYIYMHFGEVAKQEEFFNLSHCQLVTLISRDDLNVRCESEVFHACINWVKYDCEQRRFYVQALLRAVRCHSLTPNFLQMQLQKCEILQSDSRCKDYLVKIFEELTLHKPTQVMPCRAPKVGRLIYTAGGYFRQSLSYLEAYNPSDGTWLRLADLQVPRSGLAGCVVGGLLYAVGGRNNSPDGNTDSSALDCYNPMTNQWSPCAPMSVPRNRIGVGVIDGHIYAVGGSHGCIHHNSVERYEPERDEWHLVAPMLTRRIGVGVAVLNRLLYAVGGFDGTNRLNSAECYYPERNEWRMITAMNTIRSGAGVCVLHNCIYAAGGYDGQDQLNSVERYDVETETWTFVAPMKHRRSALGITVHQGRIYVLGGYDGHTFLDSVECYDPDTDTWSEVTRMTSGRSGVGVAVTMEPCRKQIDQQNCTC
Sequence of Kelch-like ECH-associated protein 1 (Homo sapiens) + Nuclear factor erythroid 2-related factor 2 (Homo sapiens) (Q16236 whole entry, looked up, the tested form may be a part): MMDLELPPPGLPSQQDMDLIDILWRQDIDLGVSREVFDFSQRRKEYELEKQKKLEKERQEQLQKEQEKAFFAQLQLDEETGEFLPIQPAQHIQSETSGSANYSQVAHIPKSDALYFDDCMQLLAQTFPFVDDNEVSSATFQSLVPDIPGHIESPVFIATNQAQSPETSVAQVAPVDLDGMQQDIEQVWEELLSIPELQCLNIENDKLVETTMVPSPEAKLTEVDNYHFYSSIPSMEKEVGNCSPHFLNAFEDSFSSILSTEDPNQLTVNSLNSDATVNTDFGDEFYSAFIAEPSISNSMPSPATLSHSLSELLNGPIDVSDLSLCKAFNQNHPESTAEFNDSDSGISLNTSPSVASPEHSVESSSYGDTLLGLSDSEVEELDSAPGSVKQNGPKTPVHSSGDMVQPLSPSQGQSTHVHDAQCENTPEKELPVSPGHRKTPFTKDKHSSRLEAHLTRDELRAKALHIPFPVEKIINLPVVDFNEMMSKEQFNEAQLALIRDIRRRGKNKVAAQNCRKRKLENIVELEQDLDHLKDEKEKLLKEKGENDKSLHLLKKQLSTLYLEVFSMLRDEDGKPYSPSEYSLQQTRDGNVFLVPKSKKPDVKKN

This assay concerns the target Kelch-like ECH-associated protein 1 (Homo sapiens) + Nuclear factor erythroid 2-related factor 2 (Homo sapiens) (UniProt Q14145+Q16236). The experiment in a line: disruptors of Keap1 binding to Nrf2 peptide – biochemical, fluorescence polarization, cherry-picked samples, dose response (AID 588683).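 Further: Kelch domain of Keap1 binding a fluorescein-labelled 9mer Nrf2 peptide; more negative means stronger inhibition of peptide binding.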 To be noted: plate reader; series mostly up to 26 µM. (In general: In fluorescence polarisation assays a small probe gives low polarisation when free and higher when bound to something large.)
Regarding `CCOc1ccc(S(=O)(=O)Nc2cccc(C(=O)NCCCn3ccnc3)c2)cc1`, the outcome was inactive.

As for `CCCCC1OC23CCCCC2C(C#N)(C(=N)O3)C1(C#N)C#N` (configuration not stated), the outcome was inactive.

For the molecule `Nc1cccc2cc(S(=O)(=O)O)ccc12`, the outcome was inactive.

Regarding `CCOC(=O)c1c(=O)n(O)c2ccc(OC)cc2[n+]1[O-]`, the outcome was inactive.

On to `CC1Cc2cc(/C=C3/SC(N4CCC(C(N)=O)CC4)=NC3=O)ccc2O1` (configuration not stated), for which the result was inactive.

With `O=[N+]([O-])c1cncc([N+](=O)[O-])c1Nc1cccc(O)c1`, the outcome was inactive.

Turning to `COc1ccc(OC)c(S(=O)(=O)Nc2ccc(F)cc2)c1`, the result was inactive.

With `C=CCn1cccc(C(=O)Nc2ccc(OC)c(Cl)c2)c1=O`, the result was inactive.

On to `CNC(=O)C1CC(=O)N(c2ccc(OCC(=O)Nc3ccc(F)cc3)cc2)C1` (configuration not stated), for which the outcome was inactive.

For the molecule `O=C(Nc1ccccc1C(=O)N1CCCCCC1)c1ccc(F)cc1`, the result was inactive.

As to `Cc1snc(S(=O)(=O)/C(C#N)=N/Nc2cccc(C(F)(F)F)c2)c1C#N`, the outcome was inactive.

`CC(C)Cn1c(N)c(C(=O)CSc2nnc(-c3ccco3)n2C)c(=O)n(C)c1=O`: the result was inactive.

Regarding `O=C(O)c1cccc(-n2cccc2/C=C2/NC(=O)N(c3ccc(Cl)cc3)C2=O)c1`, the result was inactive.

On to `CCOCCCn1c(=NC(=O)c2cccs2)c(C#N)cc2c(=O)n3cccc(C)c3nc21`, for which the result was inactive.

Turning to `CN(C)CCNC(=O)c1c(NC(=O)c2ccccc2)sc2c1CCCC2`, the result was inactive.

With `CCN1CCN(S(=O)(=O)c2ccc(Cl)c(C(=O)NC3CCC(C)CC3)c2)CC1` (configuration not stated), the result was inactive.

As for `C=CCOc1ccc(C2OC34CCCCC3C(C#N)(C#N)C2(C#N)C(=N)O4)cc1` (configuration not stated), the result was inactive.

For `S=C1SCN(CC2CC2)CN1CC1CC1`, the result was inactive.

With `CCOc1ccc(C(=O)COC(=O)c2nn(CC)c(=O)c3ccccc23)cc1`, the result was inactive.

For `COCCCN1C(=O)c2ccc(C(=O)Nc3ccc(C)cc3C)cc2C1=O`, the result was inactive.

With `CC(C)(C)c1cc[n+](-c2[nH]c(=O)sc2/C=N/NC([S-])=Nc2ccccc2)cc1`, the result was inactive.

On to `C=CCn1c(O)c(CN2CCOCC2)c(C)c(C#N)c1=O`, for which the result was inactive.

Turning to `COC(=O)c1cccc(NC(=O)NC(=O)c2ccc(Cl)cc2)c1`, the result was inactive.

Consider `O=C(COC(=O)/C=C/c1cccc(Cl)c1)NC1CC1`, for which the result was inactive.

Regarding `O=C(Nn1cnnc1)c1ccc(Cl)c(Cl)c1`, the result was inactive.

Regarding `CS(=O)(=O)N1CCCC(C(=O)Nc2ccc(F)c(F)c2)C1` (configuration not stated), the outcome was inactive.

As for `O=C1NC(=O)/C(=C/c2ccccc2Cl)N1`, the outcome was inactive.

As to `NC(=O)C1CCN(C2=C(Cl)C(=O)c3ccccc3C2=O)CC1`, the result was inactive.

On to `CN(C)CCN(C)Cc1c2ccccc2c(CN(C)CCN(C)C)c2ccccc12`, for which the outcome was inactive.

For `CCN(CC)C(=O)C1c2ccccc2Oc2ccccc21`, the outcome was inactive.

With `COc1ccc(C2OC34CCCCC3C(C#N)(C#N)C2(C#N)C(=N)O4)cc1` (configuration not stated), the outcome was inactive.

Consider `C/C(=N/Nc1ccccc1C(=O)O)c1cccs1`, for which the result was inactive.

In the case of `CCCC1C2CN(C(C)C)CC=C2C(C#N)=C(N)C1(C#N)C#N` (configuration not stated), the result was inactive.

`CC(C(=O)O)N1C(=O)/C(=C/C=C/c2ccco2)SC1=S` (configuration not stated): the result was inactive.

Turning to `CCN1CC=C2C(C1)C(c1ccc(Cl)s1)C(C#N)=C(N)C2(C#N)C#N` (configuration not stated), the outcome was inactive.

Regarding `N=c1c(C(=O)NC2CCCC2)cc2c(=O)n3ccccc3nc2n1C1CCCCC1`, the result was inactive.

As for `O=S(=O)([O-])CCC[n+]1c(SCCCS(=O)(=O)O)sc2ccc(Cl)cc21`, the outcome was inactive.

For the origin of these results see PubChem BioAssay AID588683 (Broad Institute, 2011).
